Source: PubChem (National Center for Advancing Translational Sciences (NCATS))
Shown are actives, neighbours in structure and some others; about 3% of the full set was active somewhere.
TRb SRC2 PPI = qHTS for Inhibitors of the Interaction of Thyroid Hormone Receptor and Steroid Receptor Coregulator 2. 280,000 tested, 0.065% active. TRbeta-SRC2 peptide binding, fluorescence polarization; receptor liganded with 1 µM T3. Thyroid hormone receptor beta (Homo sapiens), P10828. Potency, µM (top dose mostly 106 µM), for the others: at the top dose activity change, negative = inhibition, actives largely listed as inhibitors;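 note: plate controls were bound peptide for no effect and peptide without receptor for full effect; nearly all actives have a fitted effect of over 50% in size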
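Polarization signal, normalized between peptide-alone and full complex controls, measured compound effects on T3-liganded human TRb LBD (0.6 uM) binding 20 nM Texas Red SRC2 peptide after 5 hr.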
Tau fibril ThT = qHTS for Inhibitors of Tau Fibril Formation, Thioflavin T Binding; AID 1460, 2008; recombinant tau K18 P301L, heparin-induced fibrillization, ThT fluorescence; 270,000 tested, 2.1% active; Potency, µM (titrated, usually from 57.4 µM), inactives show at the highest dose activity, negative = inhibition, most hits filed as inhibitors; note: nearly all actives have a fitted effect of over 55% in size
Target sequence (P10636 561-689 P618L limits assumed): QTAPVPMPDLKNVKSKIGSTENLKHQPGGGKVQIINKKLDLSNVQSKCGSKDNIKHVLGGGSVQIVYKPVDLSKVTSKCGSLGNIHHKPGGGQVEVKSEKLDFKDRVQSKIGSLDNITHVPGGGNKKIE
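Tau K18 P301L fragment (15 uM unlabeled plus 0.24 uM Alexa 594-labeled) in 100 mM sodium acetate pH 7 with compound, fibrillization induced by 20 uM heparin for 6 hr at 37 C. Thioflavin T (30 uM) added, fluorescence read after 1 hr (ex 450, em 510 nm).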
TR SRC2 fluor cs = Total Fluorescence Counterscreen for Inhibitors of the Interaction of Thyroid Hormone Receptor and Steroid Receptor Coregulator 2. Potency, µM (titrated, usually from 106 µM), for the others: top-dose fluorescence change, negative = quenching. 280,000 tested, 0.29% active. AID 1479, 2009. TRb/SRC2 Texas Red total fluorescence interference; active = well fitted curve in either direction with a large enough effect; inconclusive = small, poorly fitted or top-dose-only effect
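Human TRβ ligand-binding domain (0.6 uM) and Texas Red SRC2 peptide (20 nM) in Tris buffer with 1 uM T3 and 5% DMSO were incubated with pinned compound for 5 hr at ambient temperature. Total fluorescence was computed as S + 2P (555/632 nm).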
Tau FP inhib = qHTS for Inhibitors of Tau Fibril Formation, Fluorescence Polarization | Microtubule-associated protein tau (Homo sapiens), P10636 | K18 P301L tau heparin fibrillization, Alexa594 FP, 6 h | Potency, µM (top dose mostly 57.7 µM), for the others: at the highest dose activity, negative = inhibition, hits mostly inhibitors | 280,000 tested, 0.39% active; note: nearly all actives have a fitted effect of over 55% in size
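Recombinant K18 P301L […], labeled with Alexa 594 at 0.24 uM over 15 uM unlabeled; heparin inducer 20 uM final; 37 C, 6 hr; FP endpoint.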
Tau fluor counter = Counterscreen qHTS for Inhibitors of Tau Fibril Formation, Fluorescence Polarization | tau K18 P301L (four-repeat tau fragment) Alexa594 fluorescence, heparin fibrillization | Potency, µM (top dose mostly 57.7 µM), inactives show at the highest dose activity change, negative = decrease | 280,000 tested, 0.93% active; note: nearly all actives have a fitted effect of over 55% in size
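Human K18 P301L tau (15 uM unlabeled plus 0.24 uM Alexa 594-labeled, final) in 100 mM sodium acetate pH 7 was mixed with compound and 20 uM heparin and incubated 6 hr at 37 C.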
* = called active by the depositor; ? = inconclusive; . = no result shown; ! = repeats disagree; [ ] = remark or other dose. Unless noted, calls come from the whole dose curve; as a rule, active = well fitted curve in the direction sought with a large enough effect; inconclusive = small, poorly fitted or top-dose-only effect, or another doubt; inactive = no such curve, though single readings can be large; an effect the other way counts as inactive or inconclusive. Unless noted, % is set by controls: 0 for no effect and ±100 for the full control effect; potency is the fitted concentration of half-maximal effect.

SMILES | TRb SRC2 PPI | Tau fibril ThT | TR SRC2 fluor cs | Tau FP inhib | Tau fluor counter
Cc1c(NC(=S)N/N=C/c2cc([N+](=O)[O-])ccc2O)c(=O)n(-c2ccccc2)n1C | -1% | 32µM* | -5% | -1% | -26%
O=C(N/N=C/c1cc2c3c(c1O)CCCN3CCC2)c1ccccc1O | -8% | 13µM* | -2% | -5% | 11µM*[quencher]
Cc1c(Br)c(O)c(Br)c2sc(=O)oc12 | -3% | 11µM* | -16% | ? | ?
Cc1cc(F)ccc1OC1C=CC(c2ccc3c(c2)OCO3)OC1CO (configuration not stated) | 5%[11.2 µM] | -15%[11.5 µM] | 0%[11.2 µM] | -3%[11.6 µM] | -8%[11.6 µM]
C=C(C)COc1ccc(-c2[nH]ncc2-c2ccccc2OC)c(O)c1 | -3% | ? | -5% | -5% | 16µM*[quencher]
COc1ccc2nc(S(=O)Cc3ncc(C)c(OC)c3C)[nH]c2c1 (configuration not stated) | -2% | 32µM* | -1% | ? | -25%
CC1CCCN(C2=C(Cl)C(=O)N(c3cccc(Cl)c3)C2=O)C1 (configuration not stated) | -1% | 14µM* | 0% | 18µM* | ?
O=C(NCCSc1c[nH]c2ccccc12)c1ccccc1Cl | 1% | -16% | -2% | 7% | ?
COc1cc(/C=C2\Oc3cc(O)ccc3C2=O)ccc1O | 2% | ? | -14% | 14% | -24%
Cc1ccc(C=C2C(=O)c3ccccc3C2=O)o1 | 21% | 8.9µM* | 14% | ? | 4%
CC1=NC(=O)C(N=Nc2ccccc2C(=O)O)N1c1ccccc1 (configuration not stated) | 2% | 5µM* | -10% | 11% | -1%
COc1cccc(NC(=O)c2ccc(-c3nc(COc4ccccc4)c(C)o3)cc2)c1 | -1% | ? | -2% | ? | ?
COc1cc(/C=N/NC(=O)CSc2cc(C)c(Br)cc2C)ccc1O | 0% | ? | -3% | 1% | 25µM*[quencher]
O=C(N/N=C/c1c[nH]c2ccccc12)C1CC1c1ccccc1 (configuration not stated) | 3% | ? | -6% | 4% | 14µM*[quencher]
Cc1ccc(C(=O)NCC(c2cccnc2)N2CCc3ccccc3C2)cc1C (configuration not stated) | 2% | ? | 1% | ? | ?
N#CC1=C2SCN(c3ccccc3)CN2C(=O)CC1c1cccs1 (configuration not stated) | 18% | 25µM* | ? | ? | -19%
COc1ccc(C2CC(=O)N3C(=C2C#N)SCC3(O)c2ccccc2)cc1 (configuration not stated) | 8% | -10% | 2% | 7% | -21%
CN(C)c1ccc(NC(=S)NC(=O)/C=C/c2ccc(Cl)cc2)cc1 | 2% | 10µM* | 1% | -6% | ?
COc1ccc(-c2ccc(C3C(C#N)=C(N)Oc4n[nH]c(C)c43)o2)cc1 (configuration not stated) | 5% | 4.5µM* | -11% | -1% | ?
Cc1cccc(C(=O)Nc2sc(-c3ccccc3)cc2C(=O)O)c1 | 7% | 14µM* | -11% | 14% | ?
Nc1ccc2oc(=O)ccc2c1I | 2% | . | -2% | . | .
CC(C)=C1C(=O)NN(c2ccc(F)c(Cl)c2)C1=O | -4% | ? | -2% | 7% | -19%
Cc1[nH]n(-c2ccccc2)c(=O)c1C(c1cccc([N+](=O)[O-])c1)c1c(C)[nH]n(-c2ccccc2)c1=O | -3% | ? | -2% | ? | ?
Cc1nn(C)c(N)c1[N+](=O)[O-] | 1% | -4% | -8% | 6% | -6%
